Results: PubChem BioAssay (EPA / NIEHS)
Where a structure was tested more than once in an assay, its records may differ in their call. Calls of active or inactive are those of the source. How the source made its calls: active means hit-call score of the fitted dose curve at least 0.9, where 1 is the maximum; inactive means score below 0.9.

Read-out: Interleukin 6 (IL6), IL6 (gene 3569)
Assay: BSK_BT_xIL6: BioMAP Diversity Plus: BT Assay for Interleukin 6 (IL6) Biomarker Activity (AID 2284228)
Conditions: primary human B cells with PBMC
Protocol: BSK_BT is a cell-based, multiplexed-readout assay that uses B cell and peripheral blood mononuclear cells, a human vascular primary cell co-culture, with measurements taken at 24 hours after chemical dosing in a microplate: 96-well plate.BSK_BT_xIL6 is an assay component measured in the BSK_BT assay. It measures secreted IL-6 related to regulation of gene expression using LumineX xMAP technology.Data from the assay component BSK_BT_xIL6 was analyzed at the endpoint, BSK_BT_xIL6, in the positive analysis fitting direction relative to DMSO as the negative control and baseline of activity. Using a type of cytokine quantitation reporter, gain or loss-of-signal activity can be used to understand protein changes. To generalize the intended target to other relatable targets, this assay endpoint is annotated to the 'cytokine' intended target family, where the subfamily is 'interleukins'.
The levels of cell surface (or secreted, indicated by the prefix "s") biomarker endpoints were measured by ELISA. Overt cytotoxicity to cells in confluent adherent cultures (all systems other than the BT system) was assessed by measuring total protein levels using sulforhodamine B (SRB) staining in parallel cultures at the time of biomarker measurements, indicated as SRB endpoints. For proliferation assays for adherent cell types, individual cell types are cultured at sub-confluence and relative cell numbers quantified by SRB staining at time points optimized for each system (48 h: 3C and CASM3C systems; 72 h: BT and HDF3CGF systems; 96 h: SAg system). SRB was performed by staining cells with 0.1% SRB after fixation with 10% TCA and reading wells at 560 nm.Viability and proliferation of PBMC (T cells) was quantified by Alamar Blue reduction for the SAg and BT systems. For PBMC viability (referred to as PBMC Cytotoxicity within the assay endpoint names), cells were plated (75,000/well in a 96-well plate) and then chemical samples added for 1 h before addition of activators, SEB and TSST-1 (20 ng/mL final concentration each). Cells were incubated for 90 h. Then, Alamar Blue (20 uL/well) (Invitrogen, Cat DAL1100) was added for 6 h, and the plates were read with a fluorescence microplate reader at 546/580 nm (excitation/emission). For PBMC proliferation, cells were plated and activated as above but incubated for only 16 h prior to addition of Alamar Blue. Plates were read after 6 h.

Row | SMILES | outcome | AC50
1 | O=C(C(=O)c1ccccc1)c1ccccc1 | inactive | 
2 | CCCCCCCCCCCCCCCCCC[N+](C)(C)C |  | 5 µM (active)
3 | CCCCCCCCCC/C=C/C1CC(=O)OC1=O (stereo unspecified) | inactive | 
4 | CCCCCCC(O)CCCCCCCCCCC(=O)OC (stereo unspecified) | inactive | 
5 | OC(C(F)(F)F)(C(F)(F)F)C(O)(C(F)(F)F)C(F)(F)F | inactive | 39.5 µM (active)
6 | Sc1nc2ccccc2s1 | inactive | 
7 | Cc1cc(-n2nc3ccc(Cl)cc3n2)c(O)c(C(C)(C)C)c1 | inactive | 
8 | CN(C)c1ccc(C(c2ccccc2)c2ccc(N(C)C)cc2)cc1 |  | 14.6 µM (active)
9 | COC(=O)/C=C\C(=O)OC |  | 14.5 µM (active)
10 | CN(C)CCC(c1ccc(Cl)cc1)c1ccccn1 (stereo unspecified) | inactive | 
11 | Oc1cccc2ccccc12 |  | 0.0576 µM (active)
12 | Cc1cccnc1 | inactive | 
13 | CC(C)CC(=O)CC(C)CC(C)C (stereo unspecified) | inactive | 
14 | CCCCCCCCCCC1CO1 (stereo unspecified) | inactive | 
15 | CC[N+](CC)(CC(=O)Nc1c(C)cccc1C)Cc1ccccc1 | inactive | 
